Test results as given in PubChem BioAssay (EPA / NIEHS).
Some compounds were tested as several samples or in several runs, with calls that do not always agree. Activity calls are given as the source filed them. How the source made its calls: active means hit-call score of the fitted dose curve at least 0.9, where 1 is the maximum; inactive means score below 0.9.

System: not listed separately
Assay: ATG_Ets_CIS: Attagene CIS-FACTORIAL HepG2 Assay for human Erythroblast Transformation Specific (ETS) (AID 2282941)
Conditions: HepG2 ETS cis-reporter transcription, actives raise or lower the signal
In short: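 HepG2 cells transfected with multiple cis-regulated reporter units measuring endogenous ETS-driven transcription, 24 h after dosing. Reporter mRNA quantified by RT-PCR with capillary electrophoresis; bidirectional fit relative to DMSO.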

Row | SMILES | outcome | AC50
1 | C[C@]12CCC(=O)C=C1CC[C@@H]1[C@@H]2CC[C@]2(C)C(=O)CC[C@@H]12 | inactive | 
2 | Cc1ccccc1CO[C@@H]1C[C@@]2(C(C)C)CC[C@]1(C)O2 | inactive | 
3 | CCC(C)(CC)c1cc(NC(=O)c2c(OC)cccc2OC)on1 | inactive | 
4 | Cc1ccccc1[N+](=O)[O-] | inactive | 
5 | Cc1ccccc1O | inactive | 
6 | COc1ccc(O)c(C(C)(C)C)c1 |  | 111 µM (active)
7 | Nn1cnnc1 | inactive | 
8 | CCCCCCCCOC(=O)c1ccccc1C(=O)OCCCCCCCC | inactive | 

Target: Hepatocyte nuclear factor 3-beta (Homo sapiens) (UniProt Q9Y261)
Sequence (Q9Y261 whole entry, looked up): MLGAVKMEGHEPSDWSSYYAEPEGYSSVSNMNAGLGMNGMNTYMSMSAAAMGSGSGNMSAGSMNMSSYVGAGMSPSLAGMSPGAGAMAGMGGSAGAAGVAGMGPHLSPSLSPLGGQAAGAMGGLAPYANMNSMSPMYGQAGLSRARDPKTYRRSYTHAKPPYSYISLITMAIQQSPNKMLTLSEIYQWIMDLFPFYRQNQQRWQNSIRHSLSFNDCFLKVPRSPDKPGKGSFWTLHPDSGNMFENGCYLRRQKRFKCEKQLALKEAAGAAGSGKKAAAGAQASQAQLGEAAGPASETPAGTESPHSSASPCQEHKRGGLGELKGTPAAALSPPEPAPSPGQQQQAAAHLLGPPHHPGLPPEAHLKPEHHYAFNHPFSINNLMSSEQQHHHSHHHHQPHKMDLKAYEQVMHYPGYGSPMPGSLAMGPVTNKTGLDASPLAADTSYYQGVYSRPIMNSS
Assay: ATG_FoxA2_CIS: Attagene CIS-FACTORIAL HepG2 Assay for human Forkhead box A2 (FOXA2) (AID 2282942)
Conditions: HepG2 cis-reporter transcription factor activity, 24 h; actives raise or lower the signal
In short: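 HepG2 transiently transfected with a multiplexed cis-promoter reporter library read endogenous FOXA2 activity. After 24 h compound exposure, reporter mRNA was quantified by RT-PCR, HpaI digestion and capillary electrophoresis. Bidirectional fit against DMSO.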

Row | SMILES | outcome | AC50
9 | CO/C=C(/C(=O)OC)c1ccccc1COc1cccc(C(F)(F)F)n1 | inactive | 
10 | CC#Cc1cc(C)nc(Nc2ccccc2)n1 | inactive | 
11 | Clc1ccc(C(c2ccccc2Cl)C(Cl)(Cl)Cl)cc1 (configuration not stated) | inactive | 135 µM (active)
12 | O=NN(c1ccccc1)c1ccccc1 | inactive | 
13 | CCSC(=O)N(CC)C1CCCCC1 | inactive | 
14 | Clc1ccc(Cl)cc1 | inactive | 
15 | Cc1cccc(C)c1N | inactive | 
16 | CCC(C)c1cc([N+](=O)[O-])cc([N+](=O)[O-])c1O (configuration not stated) | inactive | 
17 | C=CC(=O)NCNC(=O)C=C | inactive | 
18 | CCNc1nc(NC(C)C)nc(SC)n1 | inactive | 
19 | CCCCCCOC(=O)c1ccccc1C(=O)OCCCCCC | inactive | 
20 | C=CC(N)=O | inactive | 
21 | CCOC(=O)C(O)(c1ccc(Cl)cc1)c1ccc(Cl)cc1 | inactive | 
22 | C[C@]12CCC(=O)C=C1CC[C@@H]1[C@@H]2CC[C@@]2(C)[C@H]1CC[C@]2(C)O | inactive | 
23 | Cc1cc(-c2ccc(N)c(C)c2)ccc1N | inactive | 

System: not listed separately
Assay: ATG_FoxO_CIS: Attagene CIS-FACTORIAL HepG2 Assay for human Forkhead box O (FoxO) (AID 2282943)
Conditions: HepG2 Attagene cis-reporter, FoxO element, mRNA; actives raise or lower the signal
In short: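 Transfected HepG2 reporter cells exposed to test chemical for 24 h; reporter RNA measured by reverse transcription, PCR and fluorescent capillary electrophoresis; curves fitted for increases and decreases against DMSO.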

Row | SMILES | outcome
24 | CCCN(CCC)N=O | inactive
25 | CC#Cc1cc(C)nc(Nc2ccccc2)n1 | inactive
26 | COS(=O)(=O)OC | inactive
27 | Cc1cc2c3c(c1)C(c1ccccc1)=N[C@@H](NC(=O)c1ccncc1)C(=O)N3CC2 | inactive
28 | Cc1ccccc1CO[C@@H]1C[C@@]2(C(C)C)CC[C@]1(C)O2 | inactive
29 | Clc1ccc(C(c2ccccc2Cl)C(Cl)(Cl)Cl)cc1 (configuration not stated) | inactive
30 | O=NN(c1ccccc1)c1ccccc1 | inactive
31 | Clc1ccc(Cl)cc1 | inactive
32 | Cc1cccc([N+](=O)[O-])c1 | inactive
33 | Clc1ccc(C(Cl)(Cl)Cl)cc1 | inactive
34 | CCC(C)(CC)c1cc(NC(=O)c2c(OC)cccc2OC)on1 | inactive
35 | ClC1=C(Cl)[C@]2(Cl)[C@@H]3[C@H]4C[C@H]([C@@H]5O[C@H]45)[C@@H]3[C@@]1(Cl)C2(Cl)Cl | inactive
36 | CCCCCCOC(=O)c1ccccc1C(=O)OCCCCCC | inactive
37 | C=CC(N)=O | inactive
38 | c1ccc(-c2ccccc2)cc1 | inactive
39 | Cc1cc(-c2ccc(N)c(C)c2)ccc1N | inactive

System: not listed separately
Assay: ATG_GATA_CIS: Attagene CIS-FACTORIAL HepG2 Assay for human GATA Binding Protein (AID 2282944)
Conditions: HepG2 GATA cis-element reporter, Attagene multiplex mRNA; actives raise or lower the signal
In short: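 DMSO serves as negative control and baseline for bidirectional fitting of reporter mRNA changes. HepG2 cells bearing transiently transfected cis-promoter reporters were exposed 24 h; transcripts detected via RT-PCR and capillary electrophoresis.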

Row | SMILES | outcome
40 | COS(=O)(=O)OC | inactive
41 | Cc1cc2c3c(c1)C(c1ccccc1)=N[C@@H](NC(=O)c1ccncc1)C(=O)N3CC2 | inactive
42 | Cc1ccccc1CO[C@@H]1C[C@@]2(C(C)C)CC[C@]1(C)O2 | inactive
43 | Clc1ccc(Cl)cc1 | inactive
44 | Cc1cccc([N+](=O)[O-])c1 | inactive
45 | CCC(C)(CC)c1cc(NC(=O)c2c(OC)cccc2OC)on1 | inactive
46 | Cc1ccccc1[N+](=O)[O-] | inactive
47 | Cc1cccc(C)c1N | inactive
48 | C=CC(=O)NCNC(=O)C=C | inactive
49 | CCNc1nc(NC(C)C)nc(SC)n1 | inactive
50 | Cc1cc(O)ccc1Cl | inactive
51 | COc1ccc(O)c(C(C)(C)C)c1 | inactive
52 | CN(C)c1nc(=O)n(C2CCCCC2)c(=O)n1C | inactive
53 | CCOC(=O)C(O)(c1ccc(Cl)cc1)c1ccc(Cl)cc1 | inactive
54 | c1ccc(-c2ccccc2)cc1 | inactive
55 | C1CC2OC2CC1C1CO1 (configuration not stated) | inactive
56 | CCCCCCCCOC(=O)c1ccccc1C(=O)OCCCCCCCC | inactive

System: not listed separately
Assay: ATG_GLI_CIS: Attagene CIS-FACTORIAL HepG2 Assay for human Zinc Finger Protein GLI1 (AID 2282945)
Conditions: HepG2, Attagene cis-factorial reporter mRNA, GLI element; actives raise or lower the signal
In short: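 Transiently transfected HepG2 cells report endogenous transcription factor activity via cis-element-driven reporter units. After 24 h compound exposure, reporter mRNA was measured by RT-PCR with capillary electrophoresis; bidirectional fitting against DMSO baseline.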

Row | SMILES | outcome
57 | C[C@]12CCC(=O)C=C1CC[C@@H]1[C@@H]2CC[C@]2(C)C(=O)CC[C@@H]12 | inactive
58 | CC#Cc1cc(C)nc(Nc2ccccc2)n1 | inactive
59 | COS(=O)(=O)OC | inactive
60 | Cc1ccccc1CO[C@@H]1C[C@@]2(C(C)C)CC[C@]1(C)O2 | inactive
61 | Clc1ccc(C(c2ccccc2Cl)C(Cl)(Cl)Cl)cc1 (configuration not stated) | inactive
62 | CCSC(=O)N(CC)C1CCCCC1 | inactive
63 | Clc1ccc(Cl)cc1 | inactive
64 | Clc1ccc(C(Cl)(Cl)Cl)cc1 | inactive
65 | Cc1ccccc1[N+](=O)[O-] | inactive
66 | Cc1cccc(C)c1N | inactive
67 | Cc1ccccc1O | inactive
68 | CCC(C)c1cc([N+](=O)[O-])cc([N+](=O)[O-])c1O (configuration not stated) | inactive
69 | CCNc1nc(NC(C)C)nc(SC)n1 | inactive
70 | Cc1cc(O)ccc1Cl | inactive
71 | CN(C)c1nc(=O)n(C2CCCCC2)c(=O)n1C | inactive
72 | ClC1=C(Cl)[C@]2(Cl)[C@@H]3[C@H]4C[C@H]([C@@H]5O[C@H]45)[C@@H]3[C@@]1(Cl)C2(Cl)Cl | inactive
73 | CCCCCCOC(=O)c1ccccc1C(=O)OCCCCCC | inactive
74 | Nn1cnnc1 | inactive
75 | C1CC2OC2CC1C1CO1 (configuration not stated) | inactive
76 | CCCCCCCCOC(=O)c1ccccc1C(=O)OCCCCCCCC | inactive
